Assay results from PubChem BioAssay (NCI).
This is part of a sample that, as a whole, favours compounds with a hit. Of some 83,000 tested, about 20% had one in any assay.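 Interpretation: 100, growth as untreated; towards 0, rising growth inhibition; 0, no net growth; 0 to -100, cell death. Compounds scoring below 10 were considered active.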 Values without a mark were called inactive. The source made the active and inactive calls.

These compounds were tested on SNB-19 CNS (assay: NCI-60 one-dose screen, 48 h (100 = growth as untreated, 0 = no growth, -100 = all killed)). Settings: 10 µM.
Procedure: Growth inhibition of the SNB-19 human tumor cell line is measured as a screen for anti-cancer activity. Cells are grown in 96 well plates and exposed to the test compound for 48 hours. Compounds are tested at a single concentration, which is 10^-5 M for most compounds. The reported endpoint is percent growth (GI% or GIPRCNT), where numbers from 0 - 100% represent growth inhibition, and numbers from -100% - 0 represent cell death. For example, a value of 40 represents 60% growth inhibition. A value of 0 means no net growth occurred over the course of the experiment. A value of -40 indicates 40% of cells at the beginning of the experiment died by the end of the experiment. A value of -100 means all cells are dead at the end of the experiment.
NCI-60 Human Tumor Cell Lines Screen was performed using the standard one-dose NCI protocol, which is described in more detail at https://dtp.cancer.gov/discovery_development/nci-60/default.htm.
Compounds with GIPRCNT values below 10 were considered active. Activity score was based on GIPRCNT using the following formula: […]
Score is 0 for GIPRCNT values of 100 or above, 50 for GIPRCNT values of 0, and 100 for GIPRCNT values of -100.
In the case of `COc1ccc2oc(=O)cc(C(c3ccc[nH]3)c3ccc[nH]3)c2c1`, the growth is reported as 22.1%. With `Oc1ccc(/C=N\Nc2ccccn2)c(O)c1` the growth was 29.4%. In the case of `C=CCn1ccc(=O)nc1SC`, the growth is reported as 106%. Compound `Cn1c(=O)c2[nH]c(C(O)c3ccc(Cl)cc3)nc2n(C)c1=O` (stereo not given) has a growth of 95.8%. Compound `Cc1nc2ccc(-n3c(-c4ccc(Cl)cc4)nc4ccccc4c3=O)cc2n1Cc1ccccc1` has a growth of 108%. Work on `Cc1nc2sccn2c1-c1csc(Nc2cccc(Cl)c2C)n1` yielded a growth of 77.1%. `[O-]c1c[n+](-c2ccc(Cl)cc2)no1` was tested, and the growth was 95.9%. `CS(=O)(=O)Nc1ccc([N+](=O)[O-])cc1Oc1ccccc1` showed a growth of 104%. With `C/C(=N\NC(=S)N1CCCC1)c1ccccn1` the growth was 20.3%. With `C=CCOc1ccc2c(c1)CC=C1[C@@H]2CC[C@]2(C)C(=O)/C(=N/O)C[C@@H]12` the growth was 104%. With `COc1cc(Cn2c(-c3ccccc3)cc3c2-c2oncc2CC3)cc(OC)c1` the growth was 34.8%. With `N=C(N)c1ccc(-c2ccc(-c3cccs3)s2)nc1` the growth was 87.8%. In the case of `CC(=O)O[C@H]1CC[C@@]2(C)[C@@H](CC[C@@H]3[C@@H]2CC[C@]2(C)C=C(C=O)C[C@@H]32)C1`, the growth is reported as 82.5%. `N#Cc1cnc2ccc(NCc3cnc[nH]3)cc2c1Nc1ccc(F)c(Cl)c1` gave a growth of 76.8%. With `CC(=O)c1ccc(NCn2nc(-c3ccc(Cl)cc3)oc2=S)cc1` the growth was 95.8%. Compound `CNCCCNCCCN1C(=O)c2ccc3c4c(ccc(c24)C1=O)C(=O)N(CCCNCc1ccccc1OC)C3=O` has a growth of 36.6%. `Oc1ccccc1-c1nnc(Cn2c(Cc3cccc4ccccc34)nc3ccccc32)o1` was tested, and the growth was 87.1%. Work on `COc1c(C)c(C)c(OC)c2c1[nH]c(=O)c1c3cccnc3cn21` yielded a growth of 108%. `COCc1cc2c(cc1Br)OCO2` gave a growth of 105%. Work on `O=C(O)CNS(=O)(=O)c1ccc(OCCOc2ccc(S(=O)(=O)NCC(=O)O)cc2)cc1` yielded a growth of 106%. `c1ccc(OCCC[P+](c2ccccc2)(c2ccccc2)c2ccccc2)cc1` was tested, and the growth was 12.7%. In the case of `C#CCn1c(-c2cccc(OCCCCl)c2)nc2c1c(=O)n(C)c(=O)n2C`, the growth is reported as 97%. For `Fc1ccc2[nH]c3c(NCCCN4CCOCC4)ncnc3c2c1`, the growth was 91.7%. For `COc1cc(C2C=C(c3ccc(Cl)cc3)N=C3SC(C)=CN32)cc(OC)c1OC` (stereo not given), the growth was 91.5%. `O=C(O)c1ccc(CNc2ccc(C(=O)CCl)cc2)cc1` was tested, and the growth was 103%. For `COc1cc2c3c(cccc3c1)C(=O)N(CCN1CCCC1)C2=O`, the growth was 31.7%. `CC(=O)N(O)c1ccc(/C=C/c2ccccc2)cc1` showed a growth of 32.3%. For `COc1ccc(-c2nnc(N3CCN(C(=O)CN4CCN(c5ccc(Cl)cc5)CC4)CC3)nc2-c2ccc(OC)cc2)cc1`, the growth was 94.7%. `O=S(=O)(NCl)c1ccccc1` was tested, and the growth was 104%. With `COc1cc(CSc2nc3ccc(Cl)cc3c(=O)n2Cc2ccccc2)cc(OC)c1OC` the growth was 61.1%. In the case of `COc1cccc2c1C(=O)c1c(O)c3c(c(O)c1C2=O)C[C@@](O)(C(=O)COC(=O)c1ccccc1)C[C@@H]3OC1CC(N)C(O)C(C)O1` (stereo not given in full), the growth is reported as -75.4% (active). Compound `COc1ccc(-c2nc(-c3nc4ccc(OC)cc4[nH]3)c3ccccn23)cc1` has a growth of 85.5%. For `Cc1[nH]nc2c(=S)[nH]c(=O)[nH]c12`, the growth was 101%. `Cc1nn2c(/C=C3/C(=O)Nc4ccc(Cl)cc43)c(-c3ccccc3)nc2s1` was tested, and the growth was 82.4%. `N#Cc1ncc(-c2cc(F)ccc2F)c(NC2CCCCCC2)n1` was tested, and the growth was 64%. For `COc1cc(CSc2nc3ccc(C)cc3c(=O)n2Cc2ccccc2)cc(OC)c1OC`, the growth was 58.1%. `COc1cc(Cn2c(-c3ccccc3)c(Cl)c3c2-c2oncc2CC3)cc(OC)c1` was tested, and the growth was 85.3%. In the case of `COc1ccc(/C=C2\SC(=S)N(CCCN3CCOCC3)C2=O)c(OC)c1`, the growth is reported as 99.8%. `CCOC(=O)CSC(=S)SCC(=O)OCC` showed a growth of 105%. `COc1cc(-c2cc(/C=C/C(C)=O)[nH]n2)cc(OC)c1OC` showed a growth of 69.1%.
